# Results published in PubChem BioAssay (NCATS).
# Several values for one entry are separate records, joined by “and”; a condition that tells them apart may be missing. Equal entries are not always repeated. Inconclusive results are not listed. Entries that show only a call come without a potency. Activity calls are given as the source filed them. Calls follow the shape of the dose curve; as a rule, active = well fitted curve in the direction sought with a large enough effect; inconclusive = small, poorly fitted or top-dose-only effect, or another doubt; inactive = no such curve, though single readings can be large; an effect the other way counts as inactive or inconclusive.
# Assays:
# [1] = system: Zika virus NS2B-NS3 protease (unlinked complex); assay: Primary screen GU Rhodamine qHTS for Zika virus inhibitors: Unlinked NS2B-NS3 protease assay (AID 1347159); also: nearly all actives have a fitted effect of over 60% in size; also: potency is read from the fitted curve at half-maximal effect
# Outline: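 Compounds, tested up to 114 microM, were incubated for 15 minutes with 25 nM unlinked NS2B-NS3 protease at pH 8.0. Cleavage of 1.5 microM Rhodamine110 substrate was then followed by fluorescence for 15 minutes.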
# [2] = system: Zika virus NS2B-NS3 protease (linked construct); assay: Primary screen NINDS Rhodamine qHTS for Zika virus inhibitors (AID 1347160); also: nearly all actives have a fitted effect of over 55% in size; also: potency is read from the fitted curve at half-maximal effect
# Outline: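 Percent inhibition, normalized to uninhibited and enzyme-free controls, is fitted to a 4-parameter Hill equation. Fluorescence change comes from a 15-min cleavage of 1.5 microM bis-peptide Rhodamine110 substrate by 25 nM linked NS2B-NS3 at room temperature.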
# [3] = ZIKV-mCherry secondary qHTS for Zika virus inhibitors (AID 1347158); also: potency is read from the fitted curve at half-maximal effect
# Outline: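 After overnight seeding at 37 °C, Vero cells receive compound and then ZIKV-mCherry (MOI 1). Following 48-72 h infection, cells are fixed, counterstained with Hoechst, and imaged; percent infected cells is derived from an mCherry intensity cut-off of 450 RFU.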
# [4] = system: Zika virus NS2B-NS3 protease (linked); assay: 384 well plate NINDS AMC confirmatory qHTS for Zika virus inhibitors (AID 1347163); also: nearly all actives have a fitted effect of over 50% in size; also: potency is read from the fitted curve at half-maximal effect
# Outline: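 Linked protease 5/30/60 nM final; cpds up to 1 mM final, ~15 min preinc. Substrate Ac-VKTGKR-AMC 30 microM final. RT, dark, 25 min; FI ex 355/em 460; normalized to no-enzyme/no-inhibitor ctrls.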
# [5] = system: Zika virus NS2B-NS3 protease (linked construct); assay: 384 well plate NINDS Rhodamine confirmatory qHTS for Zika virus inhibitors (AID 1347164);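 also: fluorescence from protease cleavage of Ac-LKRR-rhodamine 110 substrate; nearly all actives have a fitted effect of over 65% in size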; also: potency is read from the fitted curve at half-maximal effect
# Outline: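 Linked protease at a final 5 nM, 30 nM or 60 nM was preincubated ~15 min with compounds, then given 10 microM Ac-LKRR-Rhodamine 110. Fluorescence (ex 485/em 538 nm) after 25 min in the dark at room temperature.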
# [6] = Vero cells viability qHTS for Zika virus inhibitors (AID 1347167)
# Outline: (§1)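 Compounds were tested in concentration series on cells grown in DMEM containing 4% FBS. After 24 to 48 hours, cellular ATP was measured by luminescence with CellTiter Glo.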
# [7] = HepG2 cells viability qHTS for Zika virus inhibitors (AID 1347168); also: potency is read from the fitted curve at half-maximal effect
# Outline: as §1
# [8] = Confirmatory screen NINDS Rhodamine qHTS for Zika virus inhibitors (AID 1347161); also: nearly all actives have a fitted effect of over 60% in size; also: potency is read from the fitted curve at half-maximal effect
# Outline: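 Each compound, titrated, sat 15 min with 25 nM linked protease before 1.5 microM Rhodamine110 substrate went in. Fluorescence gain over the next 15 min, in pH 8.0 Tris with Tween 20, gave Hill-fitted curves.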
# [9] = Tertiary RLuc qRT-PCR qHTS assay for Zika virus inhibitors (AID 1347169); also: top concentration of the series differs between compounds; nearly all actives have a fitted effect of over 55% in size
# Outline: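 Vero cells (1,000 per well) plated overnight at 37 degrees C, treated with compound in DMSO, then infected with recombinant ZIKV-RLuc (Cambodian) at MOI 1-2 for 48-72 hrs. Live-cell Renilla luciferase substrate added; luminescence read after 1-1.5 hrs.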
smiles,measurement,setting,value
Nc1cc(C(F)(F)F)c(-c2cc(N3CCOCC3)nc(N3CCOCC3)n2)cn1,Potency,[1],inactive
same,Potency,[2],inactive
CC(C)(O)c1cc2nc(-c3cnc(N)nc3)nc(N3CCOCC3)c2s1,Potency,[1],inactive
same,Potency,[2],inactive
C[C@@]12O[C@@H](C[C@]1(O)CO)n1c3ccccc3c3c4c(c5c6ccccc6n2c5c31)CNC4=O,Potency,[3],8.91 µM (active)
same,Potency,[4],inactive
same,Potency,[5],inactive
same,Potency,[6],inactive
same,Potency,[7],16.5 µM (active)
O=C(CCCCCCC(=O)Nc1ccc([C@H]2O[C@@H](CSc3nc(-c4ccccc4)c(-c4ccccc4)o3)C[C@@H](c3ccc(CO)cc3)O2)cc1)NO,Potency,[1],8.91 µM (active)
CN(C)CC(C)(C)CNc1nn2c(-c3ccccc3)nnc2cc1C1CCC1,Potency,[1],inactive
same,Potency,[2],inactive
NCC(=O)Nc1ccc(-n2nc(C(F)(F)F)cc2-c2ccc3c(ccc4ccccc43)c2)cc1,Potency,[1],inactive
same,Potency,[2],inactive
COc1ccc(-c2cc3c(C)nc(N)nc3n(C3CCC(OCCO)CC3)c2=O)cn1 (stereo not given),Potency,[1],inactive
same,Potency,[2],inactive
CC1(C)CCC(c2ccc(Cl)cc2)=C(CN2CCN(c3ccc(C(=O)NS(=O)(=O)c4ccc(N[C@H](CCN5CCOCC5)CSc5ccccc5)c(S(=O)(=O)C(F)(F)F)c4)cc3)CC2)C1,Potency,[1],2.24 µM (active)
COc1ccc(-n2nc(C(N)=O)c3c2C(=O)N(c2ccc(N4CCCCC4=O)cc2)CC3)cc1,Potency,[1],inactive
same,Potency,[2],inactive
Cn1cc(-c2ccncc2)c(-c2ccc(OCc3ccc4ccccc4n3)cc2)n1,Potency,[1],inactive
same,Potency,[2],inactive
CC(=O)Nc1sc2c(c1-c1nc3ccccc3s1)CNC2,Potency,[1],inactive
same,Potency,[2],inactive
COc1cc(C(=O)N2CCC(N3CCN(C)CC3)CC2)ccc1Nc1ncc2c(n1)N(C)c1ccccc1C(=O)N2C,Potency,[1],inactive
same,Potency,[2],inactive
Cc1ccc(NC(=O)C2(c3ccc4c(c3)OC(F)(F)O4)CC2)nc1-c1cccc(C(=O)O)c1,Potency,[1],17.8 µM (active)
COc1ccc2c(OCc3nnc4ccc(-c5ccccc5)nn34)ccnc2c1,Potency,[1],inactive
COc1cc2c(Oc3ccc(-c4cnc(Nc5ccc(F)cc5)n(C)c4=O)cc3F)ccnc2cc1OCCCN1CCOCC1,Potency,[1],inactive
same,Potency,[2],inactive
CC(C)c1cc(-c2n[nH]c(=O)n2-c2ccc3c(ccn3C)c2)c(O)cc1O,Potency,[1],inactive
same,Potency,[2],inactive
Cc1cc(Nc2nc(N[C@@H](C)c3ccc(F)cc3)c(C#N)cc2F)n[nH]1,Potency,[1],inactive
Cc1c(C)n(Cc2ccc(-c3ccccc3C(=O)O)cc2)c2ccc(C(=O)N[C@@H](C)c3ccc([N+](=O)[O-])cc3)cc12,Potency,[3],inactive
same,Potency,[1],2.82 µM (active)
same,Potency,[8],3.12 µM (active)
same,Potency,[4],112 µM (active)
same,Potency,[5],22.4 µM (active)
same,Potency,[6],inactive
same,Potency,[7],inactive
CC(C)c1noc(N2CCC(COc3ccc(-c4ccc(S(C)(=O)=O)cc4)nc3)CC2)n1,Potency,[1],inactive
same,Potency,[2],inactive
C=CC(=O)N1CCC[C@@H](n2nc(-c3ccc(Oc4ccccc4)cc3)c3c(N)ncnc32)C1,Potency,[1],inactive
same,Potency,[2],inactive
Cc1cc(CN2CCN(c3c(Br)cnc4nc(-c5ccc(N6CCN(C)CC6)cc5)[nH]c34)CC2)no1,Potency,[3],inactive
same,Potency,[1],inactive
same,Potency,[2],inactive
same,Potency,[8],inactive
same,Potency,[4],inactive
O=C(O)c1ccc2c(c1)nc(Nc1cccc(Cl)c1)c1ccncc12,Potency,[1],39.8 µM (active)
Nc1ncnc2c1c(-c1cccc(OCc3ccccc3)c1)cn2C1CC(CN2CCCC2)C1 (stereo not given),Potency,[1],inactive
same,Potency,[2],inactive
COc1cccc(-c2ccc(NC(=O)C3=C(C(=O)O)CCC3)c(F)c2)c1,Potency,[1],17.8 µM (active)
CC(C)Nc1cc(C(F)(F)F)cc2nc(NC(=O)c3cccnc3)nn12,Potency,[1],inactive
same,Potency,[2],inactive
CN(C)c1nc(Cc2ccc(NC(=O)c3ccc4ccccc4c3)cc2)nc(Cl)c1CC(=O)O,Potency,[1],28.2 µM (active)
COC(=O)c1ccc2c(C(=Nc3ccc(N(C)C(=O)CN4CCN(C)CC4)cc3)c3ccccc3)c(O)[nH]c2c1,Potency,[1],inactive
same,Potency,[2],inactive
Cc1cnc(Nc2ccc(F)cc2Cl)nc1-c1c[nH]c(C(=O)N[C@H](CO)c2cccc(Cl)c2)c1,Potency,[1],39.8 µM (active)
Cc1c(CN2CCN(S(C)(=O)=O)CC2)sc2c(N3CCOCC3)nc(-c3cnc(N)nc3)nc12,Potency,[1],inactive
same,Potency,[2],inactive
COc1ccc2c(c1)CC[C@@H](CN(C)CC(=O)O)[C@H]2c1ccccc1,Potency,[1],inactive
same,Potency,[2],inactive
N#Cc1c(O)c2c(-c3ccc(-c4ccccc4O)cc3)csc2[nH]c1=O,Potency,[3],inactive
same,Potency,[1],2 µM (active)
same,Potency,[2],2.51 µM (active)
same,Potency,[8],2.2 µM (active) and 2.48 µM (active)
same,Potency,[4],8.91 µM (active)
same,Potency,[5],inactive
same,Potency,[6],inactive
same,Potency,[7],inactive
same,Potency,[9],inactive
Nc1ccccc1NC(=O)c1ccc(CNC(=O)OCc2cccnc2)cc1,Potency,[1],inactive
same,Potency,[2],inactive
C[C@@H]1COC(Nc2ccc3ncnc(Nc4ccc(OCc5nccs5)c(Cl)c4)c3c2)=N1,Potency,[1],inactive
same,Potency,[2],inactive
Cn1c(=O)n(-c2ccc(C(C)(C)C#N)cc2)c2c3cc(-c4cnc5ccccc5c4)ccc3ncc21,Potency,[1],inactive
NC(=O)Nc1cc(-c2cccc(F)c2)sc1C(=O)N[C@H]1CCCNC1,Potency,[1],inactive
same,Potency,[2],inactive
CS(=O)(=O)c1ccc(-c2cnc(N)c(C(=O)Nc3ccccc3)n2)cc1,Potency,[1],inactive
same,Potency,[2],inactive
c1ccc2c(CCNc3ccc(Nc4ccncc4)cc3)c[nH]c2c1,Potency,[1],inactive
same,Potency,[2],inactive
O=C1CCC[C@@H]2[C@H]3CCC[N+]4([O-])CCC[C@@H](CN12)[C@@H]34 (stereo not given in full),Potency,[1],inactive
same,Potency,[2],inactive
COc1cccc2c(NCc3ccccc3)nc(-n3c(N)nc4ccccc43)nc12,Potency,[1],50.1 µM (active)
same,Potency,[2],inactive
CC1(O)CC(c2nc(-c3ccc4ccc(-c5ccccc5)nc4c3)c3c(N)nccn23)C1 (stereo not given),Potency,[1],inactive
same,Potency,[2],inactive
CC(=O)Nc1nc(C)c(-c2ccc(Cl)c(S(=O)(=O)NCCO)c2)s1,Potency,[1],inactive
same,Potency,[2],inactive
Cc1cc(Nc2cc(CN3CCOCC3)c3nc(C)c(Cc4ccc(Cl)cc4F)n3n2)n[nH]1,Potency,[1],inactive
same,Potency,[2],inactive
COC(=O)Nc1ccc(-c2nc(N3CCOCC3)c3cnn(C4CCN(Cc5cccnc5)CC4)c3n2)cc1,Potency,[1],inactive
same,Potency,[2],inactive
COc1cccc2nc(-c3cccs3)nc(NN3C(=O)C=C(C)C3=O)c12,Potency,[1],inactive
same,Potency,[2],inactive
O=C(Cc1ccc(-c2ccc(OCCN3CCOCC3)cc2)cn1)NCc1ccccc1,Potency,[1],inactive
same,Potency,[2],inactive
COc1cc2c(NC3CCN(C(C)C)CC3)nc(C3CCCCC3)nc2cc1OCCCN1CCCC1,Potency,[1],inactive
same,Potency,[2],inactive
COC(=O)Nc1nc2ccc(C(=O)c3ccc(F)cc3)cc2[nH]1,Potency,[1],inactive
same,Potency,[2],inactive
CC(C)c1cnn2c(NCc3ccccc3)cc(N[C@@H](CO)[C@H](O)CO)nc12,Potency,[1],inactive
same,Potency,[2],inactive
Nc1ccccc1NC(=O)c1ccc(CNc2nccc(-c3cccnc3)n2)cc1,Potency,[1],inactive
same,Potency,[2],inactive
OCCCNc1cc(-c2ccnc(Nc3cccc(Cl)c3)n2)ccn1,Potency,[1],inactive
same,Potency,[2],inactive
Clc1cccc(-c2nnnn2Cc2cccnc2)c1Cl,Potency,[1],inactive
same,Potency,[2],inactive
CC(C)(C)c1cc(NC(=O)Nc2ccc(-c3cn4c(n3)sc3cc(OCCN5CCOCC5)ccc34)cc2)no1,Potency,[1],inactive
same,Potency,[2],inactive
O=C(O)CCCc1c[nH]c2ccccc12,Potency,[1],inactive
same,Potency,[2],inactive
COc1ccc(C(=O)CC2(O)C(=O)Nc3c(Cl)ccc(Cl)c32)cc1 (stereo not given),Potency,[1],inactive
same,Potency,[2],inactive
COc1cc(-c2nn(C3CCC(N4CCN(C(C)=O)CC4)CC3)c3ncnc(N)c23)ccc1NC(=O)c1cc2ccccc2n1C (stereo not given),Potency,[1],inactive
same,Potency,[2],inactive
Cc1ccc(C(=O)Nc2ccc(CN3CCN(C)CC3)c(C(F)(F)F)c2)cc1C#Cc1cnc2cccnn12,Potency,[1],inactive
same,Potency,[2],inactive
CCCNC(=O)Nc1ccc(Oc2ncnc3cc(OC)c(OC)cc23)cc1Cl,Potency,[1],inactive
same,Potency,[2],inactive
Nc1nc(NCCNc2ncc(-n3ccnc3)c(-c3ccc(Cl)cc3Cl)n2)ccc1[N+](=O)[O-],Potency,[1],inactive
same,Potency,[2],inactive
NC1(Cc2ccc(Cl)cc2)CCN(c2ncnc3[nH]ccc23)CC1,Potency,[1],inactive
same,Potency,[2],inactive
Cc1ccc(C(N)=O)cc1Nc1nccc(-c2cn(C(C)C)c3cnccc23)n1,Potency,[1],inactive
same,Potency,[2],inactive
Nc1ncnc2c1c(-c1cnc3[nH]ccc3c1)nn2C1CCCC1,Potency,[1],inactive
same,Potency,[2],inactive
Cc1nc(Nc2n[nH]c3c2CN(C(=O)N[C@H](CN(C)C)c2ccccc2)C3(C)C)c2sccc2n1,Potency,[1],inactive
same,Potency,[2],inactive
CC(C)c1cc(C(=O)N2Cc3ccc(CN4CCN(C)CC4)cc3C2)c(O)cc1O,Potency,[1],inactive
same,Potency,[2],inactive
CC1(C)CC(=O)c2c(C(F)(F)F)nn(-c3ccc(C(N)=O)c(NC4CCC(OC(=O)CN)CC4)c3)c2C1 (stereo not given),Potency,[1],inactive
same,Potency,[2],inactive
O=C(Nc1nc2cccc(-c3ccc(CN4CCS(=O)(=O)CC4)cc3)n2n1)C1CC1,Potency,[1],inactive
same,Potency,[2],inactive
CC[C@@H]1C(=O)N(C)c2cnc(Nc3ccc(C(=O)NC4CCC(N5CCN(CC6CC6)CC5)CC4)cc3OC)nc2N1C(C)C (stereo not given in full),Potency,[1],inactive
same,Potency,[2],inactive
CNC(=O)c1nn(C)c2c1C(C)(C)Cc1cnc(Nc3ccc(N4CCN(C)CC4)cc3)nc1-2,Potency,[1],inactive
same,Potency,[2],inactive
CCCCCCCCCC(=O)N[C@@H](Cc1c[nH]c2ccccc12)C(=O)N[C@H](CC(N)=O)C(=O)N[C@@H](CC(=O)O)C(=O)N[C@@H]1C(=O)NCC(=O)N[C@@H](CCCN)C(=O)N[C@@H](CC(=O)O)C(=O)N[C@H](C)C(=O)N[C@@H](CC(=O)O)C(=O)NCC(=O)N[C@H](CO)C(=O)N[C@@H]([C@@H](C)CC(=O)O)C(=O)N[C@@H](CC(=O)c2ccccc2N)C(=O)O[C@@H]1C,Potency,[1],inactive
same,Potency,[2],inactive
CS(=O)(=O)N1CCN(Cc2cc3nc(-c4cccc5[nH]ncc45)nc(N4CCOCC4)c3s2)CC1,Potency,[1],inactive
same,Potency,[2],inactive
CC(O)C1C(=O)N2C(C(=O)O)=C(SC3CNC(C(=O)N(C)C)C3)C(C)C12 (stereo not given),Potency,[1],inactive
same,Potency,[2],inactive
Nc1nc(Nc2ccc(S(N)(=O)=O)cc2)nn1C(=O)c1c(F)cccc1F,Potency,[1],inactive
same,Potency,[2],inactive
